Source: PubChem BioAssay (NCI)
Where “and” joins values, the source holds several entries; their conditions need not be identical. Equal entries are not always repeated. About 83,000 compounds went through this panel and 20% of them were active in at least one assay; those are over-represented in the sample as a whole.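 Negative percent growth values reflect cell death: -40 means 40% of the cells present at the start died, and -100 means all died.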 Calls of active or inactive are those of the source. The calls were made as follows: active = growth percent below 10; inactive = the rest.

Experiments:
Assay in all cases: NCI-60 one-dose screen, 48 h (100 = growth as untreated, 0 = no growth, -100 = all killed)
Details in all cases: 10 µM unless noted
SR leukemia = tested on: SR leukemia
RPMI-8226 leukemia = tested on: RPMI-8226 leukemia
OVCAR-8 ovarian = tested on: OVCAR-8 ovarian
OVCAR-5 ovarian = tested on: OVCAR-5 ovarian
OVCAR-4 ovarian = tested on: OVCAR-4 ovarian
OVCAR-3 ovarian = tested on: OVCAR-3 ovarian
HS 578T breast = tested on: HS 578T breast
NCI/ADR-RES ovarian = tested on: NCI/ADR-RES ovarian
T-47D breast = tested on: T-47D breast
BT-549 breast = tested on: BT-549 breast
MDA-MB-435 melanoma = tested on: MDA-MB-435 melanoma
SW-620 colon = tested on: SW-620 colon
MCF7 breast = tested on: MCF7 breast
HCT-116 colon = tested on: HCT-116 colon
HCC-2998 colon = tested on: HCC-2998 colon
KM12 colon = tested on: KM12 colon
IGROV1 ovarian = tested on: IGROV1 ovarian
SK-OV-3 ovarian = tested on: SK-OV-3 ovarian

| Structure (SMILES) | growth (SR leukemia) | growth (RPMI-8226 leukemia) | growth (OVCAR-8 ovarian) | growth (OVCAR-5 ovarian) | growth (OVCAR-4 ovarian) | growth (OVCAR-3 ovarian) | growth (HS 578T breast) | growth (NCI/ADR-RES ovarian) | growth (T-47D breast) | growth (BT-549 breast) | growth (MDA-MB-435 melanoma) | growth (SW-620 colon) | growth (MCF7 breast) | growth (HCT-116 colon) | growth (HCC-2998 colon) | growth (KM12 colon) | growth (IGROV1 ovarian) | growth (SK-OV-3 ovarian) |
| --- | --- | --- | --- | --- | --- | --- | --- | --- | --- | --- | --- | --- | --- | --- | --- | --- | --- | --- |
| Nc1ccccc1Nc1ccccc1 | 68.2% (inactive) and 72.1% (inactive) | 42.3% (inactive) and 29.1% (inactive) | 95.7% (inactive) and 92.3% (inactive) | 129% (inactive) and 115% (inactive) | 93.7% (inactive) and 88.9% (inactive) | 79.8% (inactive) and 57% (inactive) | 89.1% (inactive) and 102% (inactive) | 88% (inactive) and 84.7% (inactive) | 88.1% (inactive) and 83.5% (inactive) | 70.9% (inactive) and 58.4% (inactive) | 91.5% (inactive) | 106% (inactive) and 112% (inactive) | 93.8% (inactive) and 91.8% (inactive) | 86.6% (inactive) and 88.8% (inactive) | 98.7% (inactive) and 96.4% (inactive) | 85.8% (inactive) and 79.6% (inactive) | – | – |
| OC(COc1cccc2ccccc12)CN1CCN(c2ccc(Cl)cc2)CC1 (stereo unspecified) | 113% (inactive) and 75.2% (inactive) | 68.2% (inactive) | 79.8% (inactive) and 87.1% (inactive) | 84.1% (inactive) and 87.3% (inactive) | 35.2% (inactive) and 92.1% (inactive) | 83.2% (inactive) and 116% (inactive) | 68% (inactive) and 116% (inactive) | 88.6% (inactive) and 83.4% (inactive) | – | 85.4% (inactive) and 134% (inactive) | 90.2% (inactive) and 94.6% (inactive) | 71.7% (inactive) and 98.6% (inactive) | 83.6% (inactive) and 89.7% (inactive) | 60.2% (inactive) and 83.4% (inactive) | 94.2% (inactive) | 90% (inactive) and 113% (inactive) | 103% (inactive) and 84.8% (inactive) | – |
| Nc1ncnc2c1ncn2C1CC(O)C(CO)O1 (stereo unspecified) | 110% (inactive) and 95% (inactive) | 102% (inactive) and 105% (inactive) | 102% (inactive) and 109% (inactive) | 103% (inactive) and 116% (inactive) | 113% (inactive) and 107% (inactive) | 127% (inactive) and 109% (inactive) | 107% (inactive) and 153% (inactive) | 104% (inactive) and 113% (inactive) | 112% (inactive) and 99.1% (inactive) | – | 105% (inactive) and 107% (inactive) | 115% (inactive) and 105% (inactive) | 96.1% (inactive) and 97.1% (inactive) | 103% (inactive) and 100% (inactive) | -17.3% (active) and 119% (inactive) | 114% (inactive) and 107% (inactive) | – | 105% (inactive) and 110% (inactive) |
| CCCCCn1sc(=O)n(Cc2ccc(CNC(=O)C(C)c3ccc(CC(C)C)cc3)cc2)c1=O (stereo unspecified) | 104% (inactive) and 1.27% (active) | 99.7% (inactive) and -24.6% (active) | 92.5% (inactive) and -15% (active) | 103% (inactive) and -53.7% (active) | 90% (inactive) and -47.6% (active) | 102% (inactive) and -75.4% (active) | 98.4% (inactive) and -7.35% (active) | 99.8% (inactive) and -17.6% (active) | 86.4% (inactive) and -44.8% (active) | 99.1% (inactive) and -82.4% (active) | 98.1% (inactive) and -61.5% (active) | 87.6% (inactive) and -73.1% (active) | 93.2% (inactive) and -43.1% (active) | 103% (inactive) and -82.6% (active) | 105% (inactive) and -64.3% (active) | 88.7% (inactive) and -14.3% (active) | 106% (inactive) and -83.2% (active) | – |
| Cc1cc(O)c2c(c1)C(=O)c1cc(O)cc(O)c1C2=O | 108% (inactive) and 86% (inactive) | 75.8% (inactive) and 74.3% (inactive) | 92.7% (inactive) | 68% (inactive) and 95.6% (inactive) | 55% (inactive) and 68.5% (inactive) | 84.1% (inactive) and 95.9% (inactive) | 89.7% (inactive) and 88.9% (inactive) | – | 65% (inactive) and 73.4% (inactive) | 84.5% (inactive) and 88.1% (inactive) | 76.8% (inactive) and 83.6% (inactive) | 100% (inactive) and 97.3% (inactive) | 98.4% (inactive) and 95.1% (inactive) | 92.9% (inactive) and 97.5% (inactive) | 95% (inactive) and 108% (inactive) | 98.1% (inactive) and 91.9% (inactive) | – | 102% (inactive) and 84.8% (inactive) |
| Nc1n[nH]c(=S)n1-c1ccc(Cl)cc1 | 96.6% (inactive) | 80.8% (inactive) | 100% (inactive) | 98.6% (inactive) | 99.5% (inactive) | 100% (inactive) | 100% (inactive) | 100% (inactive) | 97.6% (inactive) | 92.5% (inactive) | 112% (inactive) | 97% (inactive) | – | 95.4% (inactive) | 108% (inactive) | 103% (inactive) | 110% (inactive) | – |
| CN(C)c1ccc2nc3ccc(N)cc3[n+](-c3ccccc3)c2c1 | 18.6% (inactive) and 11% (inactive) | 8.36% (active) and 13.7% (inactive) | 19.4% (inactive) and -16.6% (active) | 87.1% (inactive) and -46.4% (active) | 29.2% (inactive) and 1.54% (active) | 23.5% (inactive) and -18.1% (active) | 31.7% (inactive) and 23.4% (inactive) | 92% (inactive) and 26% (inactive) | -15.1% (active) and 0.414% (active) | 27.5% (inactive) | 4.97% (active) and -49.2% (active) | 20.8% (inactive) and -13.9% (active) | 3.88% (active) and -17.2% (active) | 9.48% (active) and 5.93% (active) | 14.6% (inactive) and 51.9% (inactive) | 15.7% (inactive) and 24.2% (inactive) | 12.8% (inactive) and 13.7% (inactive) | – |
| COc1ccc2nc(Cl)cc(C)c2c1 | 88.2% (inactive) and 82.3% (inactive) | 95.6% (inactive) and 109% (inactive) | 101% (inactive) and 47.4% (inactive) | 93.7% (inactive) and 93.4% (inactive) | 99.2% (inactive) and 91.8% (inactive) | 119% (inactive) | 113% (inactive) | 98.9% (inactive) and 102% (inactive) | 98.5% (inactive) and 128% (inactive) | 130% (inactive) and 92% (inactive) | 93.6% (inactive) and 96.1% (inactive) | 102% (inactive) and 122% (inactive) | 92.1% (inactive) and 111% (inactive) | 107% (inactive) and 89.6% (inactive) | 108% (inactive) and 96.1% (inactive) | 99.3% (inactive) and 124% (inactive) | 108% (inactive) and 132% (inactive) | – |
